# Measured values published in PubChem BioAssay (Tox21).
# Results filed as inconclusive are left out. Entries that show only a call come without a potency. Calls of active or inactive are those of the source. Unless noted, calls follow the shape of the dose curve; as a rule, active = well fitted curve in the direction sought with a large enough effect in the repeat runs; inconclusive = weak or mixed curves; inactive = no such curve, though single readings can be large; an effect the other way counts as inactive or inconclusive.
# What was measured:
# [1] = qHTS assay to identify aromatase inhibitors - cell viability counter screen (AID 743084);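 also: cells stimulated with testosterone during compound exposure; nearly all actives have a fitted effect of over 55% in size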
# [2] = target: Aryl hydrocarbon receptor (Homo sapiens) (UniProt P35869); experiment: qHTS assay to identify small molecule that activate the aryl hydrocarbon receptor (AhR) signaling pathway (AID 743085); also: nearly all actives have a fitted effect of over 15% in size; also: potency is read from the fitted curve at half-maximal effect;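 as to activation: HG2L7.5c1 human HepG2 liver cells with stably integrated DRE-driven firefly reporter; series mostly up to about 70 µM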
# Summary of the method: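 Luminescence (ONE-Glo) from a dioxin-responsive-element luciferase reporter in HG2L7.5c1 HepG2 cells after 24 hr compound exposure at 37C; viability measured by CellTiter-Fluor fluorescence beforehand.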
# [3] = qHTS assay to identify small molecule that activate the aryl hydrocarbon receptor (AhR) signaling pathway - cell viability counter screen (AID 743086);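 also: HepG2 liver cells carrying the AhR DRE luciferase reporter; series mostly up to about 70 µM; nearly all actives have a fitted effect of over 45% in size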
# Summary of the method: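 HepG2-AhR-luc (HG2L7.5c1) cells, 4000/well, treated 24 h at 37 C with compound; viability measured as CellTiter-Fluor fluorescence after 30 min in the same wells as the luciferase read.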
# [4] = target: Peroxisome proliferator-activated receptor gamma (Homo sapiens) (UniProt P37231); experiment: qHTS assay to identify small molecule agonists of the peroxisome proliferator-activated receptor gamma (PPARg) signaling pathway (AID 743094; active = well fitted activation curve with a large enough effect in the signal ratio in the repeat runs, not every such curve was filed as active; the % refers to the signal ratio)
# Summary of the method: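 Agonism was assessed in a beta-lactamase reporter system, HEK293H cells with a stably integrated UAS-bla construct under PPARg control; the 17 h treatment at 37C preceded a 1 h room-temperature FRET substrate read.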
# [5] = target: Peroxisome proliferator-activated receptor gamma (Homo sapiens) (UniProt P37231); experiment: qHTS assay to identify small molecule antagonists of the peroxisome proliferator-activated receptor gamma (PPARg) signaling pathway (AID 743191; calls by dose curve; also: series mostly up to about 63 µM; nearly all actives have a fitted effect of over 30% in size)
# Summary of the method: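 GeneBLAzer PPARg UAS-bla HEK293H cells, 5 h post-plating, exposed to compounds 17 h at 37C. LiveBLAzer B/G FRET substrate added for 1 h at room temperature; beta-lactamase reporter read by fluorescence intensity.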
# [6] = qHTS assay for small molecule agonists of the antioxidant response element (ARE) signaling pathway - cell viability counter screen (AID 743203; calls by dose curve; also: nearly all actives have a fitted effect of over 55% in size)
# Summary of the method: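 ATP content via CellTiter-Glo luminescence served as the viability measure. Cells: ARE-bla HepG2, 2,000 per well. Exposure: 16 hrs, 37C/5% CO2.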
# [7] = qHTS assay for small molecule activators of the heat shock response signaling pathway (AID 743210; active = well fitted activation curve with a large enough effect in the signal ratio in the repeat runs, with a control signal flat, not every such curve was filed as active; the % refers to the signal ratio;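 also: HeLa cells with beta-lactamase reporter driven by heat shock elements; series mostly up to about 63 µM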)
# Summary of the method: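 Following overnight attachment, HSE-bla HeLa cells received test compounds for 5 h at 37 C; beta-lactamase activity was then detected via FRET substrate fluorescence.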
# [8] = qHTS assay for small molecule activators of the heat shock response signaling pathway - cell viability counter screen (AID 743209); also: nearly all actives have a fitted effect of over 50% in size
# Summary of the method: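 Compounds dissolved in DMSO were added to overnight-plated HSE-bla HeLa cells and left 5 h at 37 C. Cell viability was quantified by luminescence using CellTiter-Glo.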
# [9] = qHTS assay for small molecule agonists of the antioxidant response element (ARE) signaling pathway (AID 743202; active = well fitted activation curve with a large enough effect in the signal ratio in the repeat runs, not every such curve was filed as active; the % refers to the signal ratio; also: potency is read from the fitted curve at half-maximal effect)
# Summary of the method: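 HepG2 ARE-bla cells; 16 h treatment at 37 C; FRET-based beta-lactamase fluorescence read after 2 h substrate incubation at room temperature.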
# [10] = qHTS assay to identify small molecule antagonists of the peroxisome proliferator-activated receptor gamma (PPARg) signaling pathway - cell viability counter screen (AID 743194); conditions: Potency: co-treated with 50 nM rosiglitazone; also: nearly all actives have a fitted effect of over 55% in size
# Summary of the method: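 Cytotoxicity counter screen in PPARg-bla HEK293H cells, same wells as reporter assay. Compounds plus 50 nM rosiglitazone (final) for 17 h at 37 C, then viability read by CellTiter-Glo luminescence.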
# Peroxisome proliferator-activated receptor gamma (Homo sapiens), sequence (P37231 whole entry, looked up): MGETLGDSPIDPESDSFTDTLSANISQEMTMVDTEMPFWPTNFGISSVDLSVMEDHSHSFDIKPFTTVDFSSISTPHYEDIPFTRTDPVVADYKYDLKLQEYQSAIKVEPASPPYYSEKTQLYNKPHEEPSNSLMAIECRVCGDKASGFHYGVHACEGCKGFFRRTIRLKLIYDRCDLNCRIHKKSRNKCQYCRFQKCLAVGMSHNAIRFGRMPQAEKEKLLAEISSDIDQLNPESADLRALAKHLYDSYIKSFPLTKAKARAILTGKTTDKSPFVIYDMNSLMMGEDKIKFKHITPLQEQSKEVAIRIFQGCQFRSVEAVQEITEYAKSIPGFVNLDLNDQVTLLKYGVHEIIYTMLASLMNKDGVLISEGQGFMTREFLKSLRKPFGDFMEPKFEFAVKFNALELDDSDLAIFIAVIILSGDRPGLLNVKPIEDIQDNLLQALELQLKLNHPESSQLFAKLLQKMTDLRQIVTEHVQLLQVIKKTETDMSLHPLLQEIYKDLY
# Aryl hydrocarbon receptor (Homo sapiens), sequence (P35869 whole entry, looked up): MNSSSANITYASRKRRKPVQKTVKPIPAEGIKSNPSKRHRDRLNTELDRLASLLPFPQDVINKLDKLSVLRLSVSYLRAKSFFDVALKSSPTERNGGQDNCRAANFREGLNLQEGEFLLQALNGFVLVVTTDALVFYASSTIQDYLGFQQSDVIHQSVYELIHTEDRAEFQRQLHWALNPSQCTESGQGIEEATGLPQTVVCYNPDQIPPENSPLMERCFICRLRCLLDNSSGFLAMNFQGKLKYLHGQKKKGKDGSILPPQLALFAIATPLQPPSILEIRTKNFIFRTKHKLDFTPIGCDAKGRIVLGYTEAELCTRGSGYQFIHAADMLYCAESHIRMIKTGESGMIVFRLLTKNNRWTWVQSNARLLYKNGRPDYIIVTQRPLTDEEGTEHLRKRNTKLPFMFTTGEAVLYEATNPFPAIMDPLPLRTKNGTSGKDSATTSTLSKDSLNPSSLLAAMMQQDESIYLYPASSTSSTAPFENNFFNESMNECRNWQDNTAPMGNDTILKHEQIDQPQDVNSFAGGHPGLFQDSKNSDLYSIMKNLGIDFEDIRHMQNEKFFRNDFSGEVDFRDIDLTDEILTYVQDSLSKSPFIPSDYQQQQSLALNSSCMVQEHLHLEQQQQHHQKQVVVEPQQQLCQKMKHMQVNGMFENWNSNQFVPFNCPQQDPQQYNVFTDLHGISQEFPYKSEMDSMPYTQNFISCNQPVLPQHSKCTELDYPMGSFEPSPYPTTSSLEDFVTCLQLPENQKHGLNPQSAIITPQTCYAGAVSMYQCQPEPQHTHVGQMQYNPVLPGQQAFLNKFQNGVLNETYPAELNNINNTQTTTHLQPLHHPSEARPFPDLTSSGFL
SMILES,Potency [1],Potency [2],outcome [3],outcome [4],Potency [5],Potency [6],outcome [7],Potency [8],Potency [9],Potency [10]
O=[N+]([O-])c1cccc2cccnc12,inactive,35.3 µM (active),inactive,inactive,inactive,inactive,inactive,,,
CCOP(=S)(OCC)Oc1ncn(-c2ccccc2)n1,inactive,24.3 µM (active),inactive,inactive,inactive,inactive,inactive,inactive,,
C[C@]1(O)CC[C@H]2[C@@H]3CCC4=CC(=O)CC[C@]4(C)[C@@]3(F)[C@@H](O)C[C@@]21C,inactive,inactive,inactive,inactive,inactive,inactive,inactive,inactive,,
NC(=O)c1cc([N+](=O)[O-])cc([N+](=O)[O-])c1,inactive,inactive,inactive,inactive,inactive,inactive,inactive,,23.7 µM (active),
C=CC1CC=CCC1 (stereo not given),inactive,inactive,inactive,inactive,inactive,inactive,inactive,inactive,inactive,
CCSC(=O)N(CC)C1CCCCC1,inactive,inactive,inactive,inactive,,inactive,inactive,inactive,inactive,inactive
CNC(=O)N(C)c1nc2ccccc2s1,inactive,27.3 µM (active),inactive,inactive,inactive,,inactive,inactive,,inactive
CCC1(c2ccccc2)C(=O)NC(=O)NC1=O,inactive,inactive,inactive,inactive,,inactive,inactive,inactive,inactive,inactive
CC(C)[N+](=O)[O-],inactive,inactive,inactive,inactive,,inactive,inactive,inactive,inactive,inactive
ClCC(Cl)(Cl)Cl,inactive,inactive,inactive,inactive,inactive,inactive,inactive,inactive,inactive,
ClC(Cl)(Cl)C(Cl)(Cl)Cl,inactive,inactive,inactive,inactive,,inactive,inactive,inactive,inactive,inactive
ClCC(Cl)Cl,inactive,inactive,inactive,inactive,inactive,inactive,inactive,,,inactive
Cc1cnc[nH]1,inactive,inactive,inactive,inactive,inactive,inactive,inactive,inactive,inactive,
CCOc1nc(C(Cl)(Cl)Cl)ns1,inactive,inactive,inactive,inactive,,inactive,inactive,inactive,inactive,inactive
CCOC(=O)CP(=O)(OCC)OCC,inactive,inactive,inactive,inactive,,inactive,inactive,inactive,inactive,inactive
N#CC(O)c1ccccc1 (stereo not given),inactive,inactive,inactive,inactive,inactive,,inactive,,inactive,
CC(=O)[C@H]1CC[C@H]2[C@@H]3CC[C@H]4C[C@H](O)CC[C@]4(C)[C@H]3C(=O)C[C@]12C,inactive,inactive,inactive,inactive,inactive,,inactive,inactive,,inactive
O=C(N[C@H]1CN2CCC1CC2)c1cc2ccoc2cn1,inactive,inactive,inactive,inactive,inactive,inactive,inactive,,,inactive
NC(=S)C(N)=S,inactive,inactive,inactive,inactive,inactive,inactive,inactive,,,
CC(=O)C(Cl)Cl,inactive,inactive,inactive,inactive,inactive,inactive,inactive,inactive,inactive,

SMILES,Potency [1],Potency [2],outcome [3],outcome [4],Potency [5],Potency [6],outcome [7],Potency [8],Potency [9],Potency [10]
CCC1(c2ccccc2)C(=O)N=C(O)NC1=O (stereo not given),inactive,inactive,inactive,inactive,,inactive,inactive,inactive,inactive,inactive
CC(C)(C)C(=O)C(Oc1ccc(Cl)cc1)n1cncn1 (stereo not given),inactive,48.5 µM (active),inactive,inactive,,inactive,inactive,inactive,inactive,inactive
CCCCOC(=O)[C@@H](C)Oc1ccc(Oc2ccc(C#N)cc2F)cc1,inactive,inactive,inactive,inactive,,inactive,inactive,inactive,,inactive
COC(=O)C1=CCCN(C)C1,inactive,inactive,inactive,inactive,,,inactive,inactive,inactive,inactive
O=C1c2ccccc2C(=O)c2ccccc21,inactive,inactive,inactive,inactive,,,inactive,inactive,inactive,inactive
O=P(O)(Oc1ccccc1)Oc1ccccc1,inactive,inactive,inactive,inactive,,inactive,inactive,inactive,inactive,inactive
CNC(=O)O/N=C(\C)SC,inactive,inactive,inactive,inactive,,inactive,inactive,inactive,inactive,inactive
OCCSCSCCO,inactive,inactive,inactive,inactive,,,inactive,inactive,inactive,inactive
Oc1c(Cl)cccc1Cl,inactive,inactive,inactive,inactive,,inactive,inactive,,,inactive
CSc1nc(N=[N+]=[N-])nc(NC(C)C)n1,inactive,inactive,inactive,inactive,,inactive,inactive,inactive,,inactive
CC(=O)CCc1ccc2c(c1)OCO2,inactive,inactive,inactive,inactive,,,inactive,inactive,inactive,inactive
CCC(Cl)[N+](=O)[O-] (stereo not given),inactive,inactive,inactive,inactive,,,inactive,inactive,inactive,inactive
O=[N+]([O-])c1ccc(CBr)cc1,inactive,inactive,inactive,inactive,,inactive,inactive,inactive,,inactive
OC(Cn1cncn1)(c1ccc(F)cc1)c1ccccc1F (stereo not given),inactive,inactive,inactive,inactive,,inactive,inactive,inactive,inactive,inactive
N#Cc1c(Cl)cccc1Cl,inactive,inactive,inactive,inactive,,,inactive,inactive,inactive,inactive
O=C(O)c1ccc2[nH]cc(CCCCN3CC=C(c4ccccc4)CC3)c2c1,inactive,inactive,inactive,inactive,,inactive,,inactive,,inactive
ClCCOCOCCCl,inactive,inactive,inactive,inactive,,inactive,inactive,inactive,inactive,inactive
Cc1cc(C)c(C(=O)P(=O)(C(=O)c2c(C)cc(C)cc2C)c2ccccc2)c(C)c1,inactive,inactive,inactive,inactive,,inactive,inactive,inactive,,inactive
CC(CCc1ccccc1)NC(C)C(O)c1ccc(O)cc1 (stereo not given),inactive,inactive,inactive,inactive,,inactive,inactive,inactive,,inactive
CCS(=O)(=O)C(C)(C)S(=O)(=O)CC,inactive,inactive,inactive,inactive,,inactive,inactive,,inactive,inactive

SMILES,Potency [1],Potency [2],outcome [3],outcome [4],Potency [5],Potency [6],outcome [7],Potency [8],Potency [9],Potency [10]
CC(C1CC1)C(O)(Cn1cncn1)c1ccc(Cl)cc1 (stereo not given),inactive,inactive,inactive,inactive,,inactive,inactive,inactive,,inactive
CCc1cc2c(s1)-n1c(C)nnc1CN=C2c1ccccc1Cl,inactive,inactive,inactive,inactive,,inactive,inactive,inactive,inactive,inactive
ClC(Cl)C(Cl)Cl,inactive,inactive,inactive,inactive,,,inactive,inactive,inactive,inactive
CC(C)CP(=S)(S)CC(C)C,inactive,inactive,inactive,inactive,,inactive,inactive,,inactive,inactive
CNNC,inactive,inactive,inactive,inactive,,inactive,inactive,inactive,,inactive
[Cl][Sn]([Cl])([Cl])[Cl],inactive,inactive,inactive,inactive,,inactive,inactive,,inactive,inactive
CC1(C)C(=O)NC(=O)NC1=O,inactive,inactive,inactive,inactive,,inactive,inactive,inactive,,inactive
ClC(Br)Br,inactive,inactive,inactive,inactive,,inactive,inactive,inactive,inactive,inactive
N#CC(Cl)(Cl)Cl,inactive,inactive,inactive,inactive,,inactive,inactive,,inactive,inactive
O=C1CN=C(c2ccccc2)c2cc([N+](=O)[O-])ccc2N1,inactive,inactive,inactive,inactive,,inactive,inactive,,inactive,inactive
N#CCCC#N,inactive,inactive,inactive,inactive,,,inactive,,inactive,inactive
O=NN1CCCCC1,inactive,inactive,inactive,inactive,,,inactive,,inactive,inactive
CCOP(=S)(OCC)SCSc1ccc(Cl)cc1,inactive,inactive,inactive,inactive,,inactive,inactive,,,inactive
CC1CCCCC1NC(=O)Nc1ccccc1 (stereo not given),inactive,inactive,inactive,inactive,,inactive,inactive,inactive,inactive,inactive
CCCSC(=O)Cl,inactive,inactive,inactive,inactive,,inactive,inactive,inactive,inactive,inactive
Cc1cccc(C#N)c1,inactive,inactive,inactive,inactive,,,inactive,inactive,inactive,inactive
CCCCN(CCCCO)N=O,inactive,inactive,inactive,inactive,,,inactive,,inactive,inactive
O=C(Oc1ccc(Br)cc1)N1CCN2CCC1CC2,inactive,inactive,inactive,inactive,,inactive,inactive,inactive,,inactive
CN(C)CCc1ccc(O)cc1,inactive,inactive,inactive,inactive,,,inactive,inactive,inactive,
CNC(=O)Oc1cccc(C(C)C)c1,inactive,inactive,inactive,,,inactive,inactive,inactive,inactive,inactive
